According to PubChem BioAssay (Tox21):
Results filed as inconclusive are left out. Activity calls are given as the source filed them. The call rests on the fitted dose curve.

Tests used:
[1] = molecular target: Acetylcholinesterase (Homo sapiens) (UniProt P22303); assay: Acetylcholinesterase (AChE) small molecule antagonists: colormetric cell-based qHTS assay (AID 1347395); further: nearly all actives have a fitted effect of over 30% in size
Summary of the method: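 SH-SY5Y cells, plated overnight at 37 C, were exposed to compounds for 30 min at 37 C and 5% CO2. Acetylthiocholine plus DTNB was then added, and thiocholine from endogenous AChE was quantified colorimetrically after 90 min at 37 C.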

[2] = molecular target: Acetylcholinesterase (Homo sapiens) (UniProt P22303); assay: Acetylcholinesterase (AChE) small molecule antagonists: enzyme-based qHTS assay (AID 1347397); settings: Potency: AChE enzyme activity inhibition; outcome: AChE enzyme activity inhibition; further: nearly all actives have a fitted effect of over 55% in size
Summary of the method: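 Tox21 library chemicals are tested in qHTS format against recombinant human AChE. The enzyme, dispensed at 50 mU/mL, sits with compound for 30 min at room temperature. A DTNB–acetylthiocholine cocktail follows, and colour is read after 10 min.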

[3] = molecular target: Acetylcholinesterase (Homo sapiens) (UniProt P22303); assay: Acetylcholinesterase (AChE) small molecule antagonists: fluorescence cell-based qHTS assay (AID 1347398); settings: Potency: AChE activity; outcome: AChE activity; further: nearly all actives have a fitted effect of over 50% in size
Summary of the method: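 Cellular AChE inhibition: SH-SY5Y cells treated with test chemical for 30 min at 37 C, then acetylthiocholine hydrolysis followed over 40 min at room temperature via thiocholine-reactive Thiolite Green fluorescence (490/520 nm).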

[4] = molecular target: Acetylcholinesterase (Homo sapiens) (UniProt P22303); assay: Acetylcholinesterase (AChE) small molecule antagonists: enzyme-based qHTS assay with human liver microsomes (AID 1347399); settings: Potency: qHTS inhibition; outcome: qHTS inhibition; further: nearly all actives have a fitted effect of over 60% in size
Summary of the method: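 Recombinant human AChE (50 mU/mL in the enzyme mix) and human liver microsomes (0.25 mg/mL final) were preincubated with compound and NADPH (0.25 mg/mL final) for 30 min at 37 C. Acetylthiocholine/DTNB was then added; thiocholine was read colorimetrically after 10 min at room temperature.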
On the % scale 0 is the no-effect control and ±100 the full control effect.

Sequence of Acetylcholinesterase (Homo sapiens) (P22303 whole entry, looked up): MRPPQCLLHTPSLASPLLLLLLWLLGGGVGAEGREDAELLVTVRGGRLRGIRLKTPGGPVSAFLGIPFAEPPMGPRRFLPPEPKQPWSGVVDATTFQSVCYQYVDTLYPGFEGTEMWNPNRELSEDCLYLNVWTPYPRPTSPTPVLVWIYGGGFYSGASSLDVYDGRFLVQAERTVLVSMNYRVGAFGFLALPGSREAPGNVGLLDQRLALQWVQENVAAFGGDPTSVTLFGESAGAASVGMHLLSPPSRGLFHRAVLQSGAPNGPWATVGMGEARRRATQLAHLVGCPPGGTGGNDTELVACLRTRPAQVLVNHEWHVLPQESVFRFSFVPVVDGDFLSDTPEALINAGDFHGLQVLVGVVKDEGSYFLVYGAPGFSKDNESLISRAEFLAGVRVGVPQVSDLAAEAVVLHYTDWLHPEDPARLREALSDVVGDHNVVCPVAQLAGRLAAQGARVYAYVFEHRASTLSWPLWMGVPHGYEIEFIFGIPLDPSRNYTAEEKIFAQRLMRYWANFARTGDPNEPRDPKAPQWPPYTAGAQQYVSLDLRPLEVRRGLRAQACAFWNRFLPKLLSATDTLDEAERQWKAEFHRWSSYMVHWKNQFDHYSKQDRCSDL

C=C(C)C(=O)OCCO
inactive: Potency [1] | Potency [2] | Potency [3] | Potency [4]

O=S1(=O)c2cccc3cccc(c23)N1CCCN1CCN(c2ccc(F)cc2)CC1
inactive: Potency [1] | Potency [2] | Potency [3] | Potency [4]

CN1C(=O)CC(c2ccccc2)C1=O (stereo not given)
inactive: Potency [1] | Potency [2] | Potency [3] | Potency [4]

OC(Cn1cncn1)(Cn1cncn1)c1ccc(F)cc1F
inactive: Potency [1] | Potency [2] | Potency [3] | Potency [4]

Cc1ccc2cccnc2c1
inactive: Potency [1] | Potency [2] | Potency [3] | Potency [4]

O=C(OCC(O)CO)c1ccccc1Nc1ccnc2c(C(F)(F)F)cccc12 (stereo not given)
inactive: Potency [1] | Potency [2] | Potency [3] | Potency [4]

CC[C@H](C)[C@@H](C(=O)O)n1sc2ccccc2c1=O
inactive: Potency [1] | Potency [2] | Potency [3] | Potency [4]

COc1cc(Cl)ccc1Cl
inactive: Potency [1] | Potency [2] | Potency [3] | Potency [4]

COc1ccccc1Oc1c(NS(=O)(=O)c2ccc(C(C)(C)C)cc2)nc(-c2ncccn2)nc1OCCO
inactive: Potency [1] | Potency [2] | Potency [3] | Potency [4]

CC(=O)OC(C)(C)C1CC=C(C)CC1 (stereo not given)
inactive: Potency [1] | Potency [2] | Potency [3] | Potency [4]

NS(=O)(=O)c1cc2c(cc1Cl)NCNS2(=O)=O
inactive: Potency [1] | Potency [2] | Potency [3] | Potency [4]

CCNCCO
inactive: Potency [1] | Potency [2] | Potency [3] | Potency [4]

CN(C)CCCN(C)C
inactive: activity, negative = inhibition [1] 3.16% [at 10.5 µM] | activity change, negative = inhibition [2] 0.096% [at 10.5 µM] | activity change, negative = inhibition [3] 0.828% [at 10.5 µM] | activity change, negative = inhibition [4] 0.146% [at 10.5 µM]

Nc1nnnn1-c1ccccc1
inactive: Potency [1] | Potency [2] | Potency [3] | Potency [4]

Cc1cc(C(=C2C=CC(=Nc3ccc(S(=O)(=O)O)cc3S(=O)(=O)O)C=C2)c2ccc(Nc3ccc(S(=O)(=O)O)cc3)cc2)ccc1N
inactive: Potency [1] | Potency [2] | Potency [3] | Potency [4]

O=C(c1ccccc1)C(O)c1ccccc1 (stereo not given)
inactive: Potency [1] | Potency [2] | Potency [3] | Potency [4]

O=C(O)CNc1ccccc1
inactive: Potency [1] | Potency [2] | Potency [3] | Potency [4]

CCOC(=O)CC(=O)c1ccccc1
inactive: Potency [1] | Potency [2] | Potency [3] | Potency [4]

CC(=O)CC(=O)Nc1ccccc1
inactive: Potency [1] | Potency [2] | Potency [3] | Potency [4]

Nc1ccc(C(=O)O)cc1
inactive: Potency [1] | Potency [2] | Potency [3] | Potency [4]

C=C(C)C(=O)OCCC(C)OC(=O)C(=C)C (stereo not given)
inactive: Potency [1] | Potency [2] | Potency [3] | Potency [4]

CC(NN)c1ccccc1 (stereo not given)
inactive: activity, negative = inhibition [1] 1.5% [at 23.6 µM] | activity change, negative = inhibition [2] 0.277% [at 23.6 µM] | activity change, negative = inhibition [3] 0.294% [at 23.8 µM] | activity change, negative = inhibition [4] 1.27% [at 23.6 µM]

Oc1ccccc1-c1nnco1
inactive: Potency [1] | Potency [2] | Potency [3] | Potency [4]

OCCSc1ccccc1
inactive: Potency [1] | Potency [2] | Potency [3] | Potency [4]

CN(C)c1ccc(/C=C/c2ccc([N+](=O)[O-])cc2)cc1
inactive: activity, negative = inhibition [1] 3.64% [at 10.5 µM] | activity change, negative = inhibition [2] 1.35% [at 10.5 µM] | activity change, negative = inhibition [3] 4.62% [at 10.5 µM] | activity change, negative = inhibition [4] 1.54% [at 10.5 µM]

CC(C)(C)C(=O)OCOC(=O)[C@@H]1N2C(=O)[C@@H](NC(=O)[C@H](N)c3ccccc3)[C@H]2SC1(C)C
inactive: Potency [1] | Potency [2] | Potency [3] | Potency [4]

CO[Si](CCCNCCNCCN)(OC)OC
inactive: Potency [1] | Potency [2] | Potency [3] | Potency [4]

CO[C@H]1O[C@H](CO)[C@@H](O)[C@H](O)[C@H]1O
inactive: Potency [1] | Potency [2] | Potency [3] | Potency [4]

CC1CCC(C(C)(C)S)C(=O)C1 (stereo not given)
inactive: Potency [1] | Potency [2] | Potency [3] | Potency [4]

O=C(O)c1ccccc1S
inactive: Potency [1] | Potency [2] | Potency [3] | Potency [4]
